# AmpC detergent: AmpC beta-lactamase inhibition with detergent present | AID 485294 | 370,000 compounds, 0.041% hits | AmpC hydrolysis of nitrocefin, absorbance 480 nm, 0.01% Triton | Potency, µM (series often up to 114 µM), for inactives: at the top dose activity change, negative = inhibition, most hits filed as inhibitors;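 further: 0% = no-compound wells and -100% = no-enzyme wells; nearly all actives have a fitted effect of over 25% in size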
# Target sequence (P00811 whole entry, looked up): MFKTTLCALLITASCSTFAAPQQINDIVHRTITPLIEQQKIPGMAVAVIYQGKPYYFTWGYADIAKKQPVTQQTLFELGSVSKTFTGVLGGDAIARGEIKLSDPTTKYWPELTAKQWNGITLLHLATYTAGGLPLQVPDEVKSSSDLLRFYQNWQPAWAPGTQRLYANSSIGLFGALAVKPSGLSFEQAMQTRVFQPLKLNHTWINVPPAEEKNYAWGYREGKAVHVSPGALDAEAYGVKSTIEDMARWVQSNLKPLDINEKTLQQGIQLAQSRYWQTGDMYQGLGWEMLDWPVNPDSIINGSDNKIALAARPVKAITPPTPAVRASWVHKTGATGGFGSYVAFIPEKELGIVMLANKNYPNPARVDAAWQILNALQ
#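 AmpC (5.3 nM in the dispensed reagent) in 20 mM phosphate pH 7.0 with 0.01% (detergent screen) or 0.0001% Triton X-100 was preincubated with compounds for 15 min at room temperature. Nitrocefin was then added from an 800 uM solution, and hydrolysis was followed at 480 nm.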
# RE007 growth inh: less growth of the S. pombe RE007 Vpr strain | S. pombe RE007 Vpr strain, BacTiter-Glo ATP luminescence, 24 h | Potency, µM (titrated, usually from 92.2 µM), inactives show at the top dose activity change, negative = less growth, most hits filed as inhibitors | 360,000 compounds, 0.21% hits | AID 651644; active means well fitted falling curve with a large enough effect; inconclusive means small, poorly fitted or top-dose-only effect; inactive means no such curve, though single readings can be large or run the other way; further: on the % scale 0 is the no-effect control and ±100 the full control effect; nearly all actives have a fitted effect of over 50% in size
#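 Fission yeast RE007 carrying one integrated HIV-1 vpr copy, seeded at OD 0.01 in PMG+AL medium with 23 nL pinned compound. Grown 24 h at 30 degrees; viability read by BacTiter-Glo luminescence after 5 min.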
# AmpC no deterg: AmpC beta-lactamase inhibition without detergent | P00811 | AmpC nitrocefin hydrolysis, absorbance 480 nm, 0.0001% Triton | Potency, µM (doses to about 57.1 µM), inactives show top-dose activity change, negative = inhibition, hits mostly inhibitors | 330,000 compounds, 0.52% hits;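 further: plate controls were no compound for no effect and no enzyme for full effect; nearly all actives have a fitted effect of over 20% in size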
#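 20 mM phosphate pH 7.0 + 0.01% (detergent screen) or 0.0001% Triton X-100; 5.3 nM AmpC reagent; cpd preinc 15 min RT; nitrocefin (800 uM stock) to start; A480 q20 s × 4 min; Activity was normalised to no-enzyme and no-compound control wells.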
# SARS PLpro yeast: inhibitors of SARS-CoV papain-like protease in yeast; S. cerevisiae expressing SARS-CoV PLpro, growth rescue; Potency, µM (doses to about 32.9 µM), for inactives: top-dose activity, positive = growth rescue, most hits filed as activators; 330,000 compounds, 0.19% hits; calls by dose curve; further: 0% is about no effect; nearly all actives have a fitted effect of over 55% in size
# Sm TGR block: blocks Schistosoma mansoni thioredoxin glutathione reductase. Q962Y6. purified TGR, DTNB reduction, TNB absorbance 405 nm. Potency, µM (highest dose often 114 µM), for the others: at the highest dose activity change, negative = inhibition, usual class: inhibitors. 360,000 compounds, 3% hits. AID 485364; further: on the % scale 0 is the no-effect control and ±100 the full control effect; nearly all actives have a fitted effect of over 60% in size
#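 TGR 20 nM + NADPH 100 uM (dispensed conc.), cpd preinc 15 min RT; start with NADPH (500 uM addition) then DTNB (15 mM addition). Kinetic TNB absorbance, 405 nm filter. Four-parameter Hill fit across titration.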
# Tb PYK inh: blocks Trypanosoma brucei pyruvate kinase | Potency, µM (top dose mostly 76.8 µM), without a hit: at the highest dose activity, negative = inhibition, most hits filed as inhibitors | AID 624173 | 410,000 compounds, 0.12% hits | TbPYK enzyme, Kinase-Glo Plus ATP luminescence, 45 min | Q57TT1; further: on the % scale 0 is the no-effect control and ±100 the full control effect; nearly all actives have a fitted effect of over 50% in size
#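 Readout: single end-point luminescence (Kinase-Glo Plus, 10 min). Reaction conditions were TbPYK/substrate plus 130 uM ADP, 45 min at RT, pH 7.2 TEA buffer. No-enzyme wells served as controls, and data were normalized before concentration-response fitting.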
# The depositor's hits bear a star; ? = inconclusive; . = not tested or not shown; [ ] = remark or other dose. Only some compounds are listed: those with a hit (about 3.3% of all), similar ones and a draw of the others. Unless noted, the call rests on the fitted dose curve; in most records, active means well fitted curve in the direction sought with a large enough effect; inconclusive means small, poorly fitted or top-dose-only effect, or another doubt; inactive means no such curve, though single readings can be large; an effect the other way counts as inactive or inconclusive. Potency means the concentration at half of the fitted maximal effect.
SMILES,AmpC detergent,RE007 growth inh,AmpC no deterg,SARS PLpro yeast,Sm TGR block,Tb PYK inh
Cn1c(=O)c2c(ncn2Cc2ccc(Cl)cc2)n(C)c1=O,2.7%,1.6%,-0.5%,-0.6%,0.0%,-2.9%
CC(=O)NCc1ccc(C(=O)CCl)s1,-4.7%,2.6%,-29.2%,15.2%,14.1µM*,-1.6%
C/C(CC(=O)Nc1ccc(N(C)C)cc1)=N\NC(=O)c1cnccn1,?,.,14.9%,-11.0%,35.5µM*,-14.6%
COc1ccc(CC(=O)OCCN(C)C)cc1,?,-10.3%,-6.7%,5.6%,0.8%,4.1%
CC1CCN(S(=O)(=O)c2cc(C(=O)NCc3ccccc3)n(C)c2)CC1,3.9%,.,.,.,2.0%,-0.3%
O=C(CCCCn1c(=O)c2ccccc2n(CC(=O)NC2CCCC2)c1=O)NC1CCCC1,-2.9%,3.3%,-9.6%,-5.5%,-19.6%,0.1%
CCOc1ccc(NC(=O)c2cnccn2)cc1,0.4%,-24.4%,-8.8%,8.8%,89.1µM*,-0.9%
CCC1NC(C(=O)O)Cc2c1[nH]c1ccccc21 (stereo not drawn),-6.2%,-11.3%,-38.2%,0.2%,39.8µM*,-10.5%
CCNC(=O)C1CCN(c2nnc(C)c3c(C)n(-c4ccc(OC)cc4)nc23)CC1,14.8%,.,.,.,19.4%,0.7%
C[C@H]1CN([C@@H](C)CO)C(=O)c2cccc(NS(=O)(=O)c3ccc(F)cc3)c2O[C@H]1CN(C)Cc1ccc(Cl)c(Cl)c1,.,-4.8%,181.2%,-4.3%,.,-4.4%
CCc1nc2ccc(C(=O)NCc3ccc(SC)cc3)cc2nc1CC,6.6%,.,.,.,3.5%,-2.2%
CC(=O)c1ccc(OCc2cc(C(=O)N3CCC[C@H]3CO)no2)cc1,0.2%,5.5%,-7.0%,-0.2%,50.1µM*,10.0%
Cc1ccc(S(=O)(=O)n2nc(OC(=O)c3cccc(F)c3)cc2N)cc1,-6.1%,-11.3%,-33.2%,-1.0%,12.6µM*,-6.5%
COc1ccc(OC)c(NC(=O)CSc2n[nH]c(-c3ccccc3Cl)n2)c1,17.7%,.,.,.,-2.6%,-3.2%
O=C(Nc1nc2c(F)cc(F)cc2s1)C1CC(=O)N(Cc2ccco2)C1 (stereo not drawn),-5.4%,0.8%,-14.9%,2.0%,5.01µM*,-19.4%
COc1ccc(N2CC(C(=O)NCc3ccco3)CC2=O)cc1 (stereo not drawn),-8.9%,-6.4%,-12.9%,0.9%,20µM*,-6.9%
Cc1nn(C)c2c1c(-c1ccccc1)cc(=O)n2CC(=O)NC(C)(C)C,-0.2%,.,.,.,-11.2%,1.4%
Cc1cccc(N2C(=O)CC(N(O)c3ccccc3)C2=O)c1 (stereo not drawn),?,-1.1%,-27.4%,1.4%,?,-7.0%
COC(=O)c1ccc(NC(=O)C(c2ccccc2)N2Cc3ccccc3C2=O)cc1 (stereo not drawn),0.5%,.,.,.,-0.4%,-3.5%
COc1ccc(C(=O)Oc2cc(-c3ccc(OC)c(OC)c3)cc(=O)c3c(C)oc(C)c23)cc1,14.8%,.,.,.,?,-11.6%
COCCn1c(SCC(=O)c2ccccc2)nc2cc(C(=O)NC3CCCC3)ccc2c1=O,3.9%,.,.,.,2.4%,-0.9%
C=CC(=O)Oc1ccc(N2Cc3ccccc3C2=O)cc1,.,7.94µM*,.,.,.,-27.6%
O=C(CC1C(=O)NCCN1Cc1ccc(F)cc1Cl)NC1CCCCCCC1 (stereo not drawn),-6.6%,-14.8%,117.2%,-5.0%,?,-14.2%
CCc1ccc(N(CC(=O)NC2CC2)S(=O)(=O)c2ccc(C)cc2)cc1,3.5%,-5.1%,47.6%,-4.1%,39.8µM*,2.3%
O=c1c2sc3ccccc3c2n(Cc2ccccc2F)c(=O)n1CCc1ccccc1,-10.5%,.,.,.,-9.0%,-6.7%
SMILES,AmpC detergent,RE007 growth inh,AmpC no deterg,SARS PLpro yeast,Sm TGR block,Tb PYK inh
COc1cc(C2NC(C(=O)O)Cc3c2[nH]c2ccccc32)cc(OC)c1OC (stereo not drawn),1.9%,5.4%,2.3%,0.4%,15.0%,-5.3%
Cc1ccc(N/N=C(/Sc2nnnn2-c2ccccc2)C(=O)c2ccccc2)cc1,35.5µM*,6.9%,3.98µM*,2.2%,-2.1%,-6.2%
COc1cc(-c2nnc(SCC(=O)NCc3ccccc3Cl)o2)cc(OC)c1OC,-5.2%,.,.,.,-0.3%,2.6%
COc1ccc2[nH]cc(/C=N/NS(=O)(=O)c3ccc(C)cc3)c2c1,7.7%,11.9%,-47.4%,4.2%,0.8%,-2.0%
Cc1ccc(C(=O)N[C@@H](C)CN2C3=NC[C@H](C)N3C[C@H]2Cc2ccc(O)cc2)cc1Br,4.8%,.,-16.3%,-1.7%,50.1µM*,.
CCOC(=O)C1CCN(C(=O)CCCn2c(=O)c3cccn3c3cccnc32)CC1,5.4%,7.7%,4.5%,1.8%,79.4µM*,3.6%
O=C(NN1C(=O)c2ccccc2NC1c1ccc([N+](=O)[O-])o1)c1ccc(Br)cc1 (stereo not drawn),-15.0%,2.6%,-40.8%,2.5%,?,-0.1%
COc1ccc(C2C(=O)N(C3CCC(C)CC3)CC(=O)N2C2CCCCC2)cc1OC (stereo not drawn),7.1%,.,.,.,12.0%,-2.3%
C[C@@H]1CN=C2N(CCNC(=O)CCC3CCCCC3)[C@H](Cc3ccc(O)cc3)CN21,7.5%,-22.8%,4.2%,22.6%,5.01µM*,?
CCCCN(Cc1cc2cc(OC)ccc2[nH]c1=O)C(=O)c1ccco1,?,-6.6%,-13.5%,-4.4%,44.7µM*,-19.1%
Cc1cccc(NC(=O)c2ccccc2NC(=O)c2ccco2)c1,-0.1%,-3.9%,6.31µM*,0.9%,-28.1%,7.7%
CNC(C)Cc1ccccc1Sc1ccc(O)cc1 (stereo not drawn),?,-12.0%,-17.8%,5.0%,1.0%,-3.4%
N=c1c(S(=O)(=O)c2ccccc2)cc2c(=O)n3ccccc3nc2n1CCCN1CCOCC1,?,0.4%,97.4%,2.8%,15.8µM*,-5.9%
CCC(=O)N(CCC(c1ccco1)c1ccccc1OC)Cc1cccs1 (stereo not drawn),-1.5%,6.3%[3.69 µM],36.2%,-6.8%,17.8µM*,.
COc1ccc(C)cc1NC(=O)CCS(=O)(=O)c1cc2c3c(c1)CCN3C(=O)CC2,1.5%,.,.,.,-1.0%,?
CC(/C=N/NC(=O)c1cnccn1)=C\c1ccco1,8.3%,-5.3%,-9.7%,0.1%,28.2µM*,-1.7%
